C diff growth: C. difficile growth inhibitors, primary screen, HTS | growth activity, negative = inhibition, % at 16 µg/mL (by protocol) | 86,000 compounds, 0.25% hits | Clostridium difficile clinical isolate growth, OD600, 24 h; hits give low values;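 active means mean growth activity at or below -80% and every replicate also at or below -80%; inconclusive means mean at or below -80% but some replicate above -80%; inactive means mean growth activity above -80%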
T cruzi growth-1: T. cruzi intracellular proliferation inhibitors, primary screen, cell-based, beta-gal Tulahuen parasites, NIH3T3 host, luminescence | T. cruzi beta-gal in NIH3T3, GalScreen luminescence, 90 h | inhibition, % at 8.34 µM | 77,000 compounds, 5.9% hits;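 active means mean inhibition above about 93%, with at least 55% of replicates each passing it, limit read from the data, passing the limit was not always enough; inconclusive means only one of those two conditions holds; inactive means neither condition holds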
Pf Dd2 inh: P. falciparum Dd2 growth inhibitors, primary screen, SYBR Green fluorescence, single dose replicates. 72 h; hits give low values. activity change, % at 10 µM. 94,000 compounds, 2.3% hits; in the data active means activity change below about -80%; inconclusive means no clear call, values can overlap the other calls
T cruzi growth-2: T. cruzi intracellular proliferation inhibitors, confirmation, cell-based, NIH3T3 host, beta-gal parasite, luminescence, cherry-pick | shares compounds with T cruzi growth-1 | T. cruzi beta-gal in NIH3T3, GalScreen luminescence, 90 h | inhibition, % at 8.35 µM | 5,600 compounds, 72% hits;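 active means mean replicate inhibition above about 95% and at least 55% of replicates individually reaching it, limit read from the data; inconclusive means only one of the two criteria is met; inactive means neither criterion is met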
T cruzi growth-3: inhibitors of intracellular T. cruzi replication, confirmation, NIH3T3 host cells, beta-gal parasites, cherry-pick, set 2. AID 651740, 2012. shares compounds with T cruzi growth-1. 5,600 compounds, 21% hits. T. cruzi beta-gal in NIH3T3, GalScreen luminescence, 90 h. inhibition, % at 2.09 µM;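 active means mean inhibition above about 95%, with at least 55% of replicates also reaching it, limit read from the data; inconclusive means meets just one of the two conditions; inactive means meets neither condition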
3T3 cytotox: cytotoxicity in mouse NIH/3T3 fibroblasts, confirmation, cytotoxicity control for T. cruzi proliferation inhibitor project, cell-based, cherry-pick, single point. 5,600 compounds, 14% hits. shares compounds with T cruzi growth-1. NIH/3T3 viability, CellTiter-Glo ATP luminescence, 90 h. cytotoxicity (signal decrease), % at 8.35 µM;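 active means mean signal decrease across replicates above about 35% based on untreated-well scatter, with enough replicates individually passing, limit read from the data; inconclusive means no rule stated though some were filed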
3T3 cytotox 2: NIH/3T3 fibroblast cytotoxicity, confirmation, cytotoxicity control, cell-based, cherry-pick, single point, set 2; shares compounds with T cruzi growth-1; NIH/3T3 viability, CellTiter-Glo ATP luminescence, 90 h; 5,600 compounds, 56% hits; inhibition, % at 24.9 µM;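 active means mean loss of cell viability signal at or above a set limit, and enough replicates individually reaching it; inconclusive means meets only the mean limit or only the replicate share; inactive means meets neither condition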
Large screens that a line does not name were inactive (follow-up assays come after a bar, where shown). Shown are actives, neighbours in structure and some others; about 6.7% of the full set was active somewhere.

C[C@H](CO)N1C[C@H](C)[C@H](CN(C)C(=O)c2ccccc2F)Oc2ncc(C#Cc3cccc(F)c3)cc2C1=O	none
C[C@H]1CN([C@@H](C)CO)S(=O)(=O)c2ccc(-c3ccncc3)cc2O[C@@H]1CN(C)S(=O)(=O)c1ccccc1F	none (no result: T cruzi growth-1)
COCc1cn(CC[C@H]2CC[C@H](NC(=O)Nc3ccccc3)[C@@H](CO)O2)nn1	none
COc1cccc(C#Cc2cnc3c(c2)C(=O)N([C@H](C)CO)C[C@@H](C)[C@@H](CN(C)C(=O)C2CCCCC2)O3)c1	none
C[C@@H]1CCCCO[C@H](CN(C)Cc2ccc3c(c2)OCO3)[C@@H](C)CN([C@@H](C)CO)C(=O)c2cc(NC(=O)Nc3ccc(F)cc3)ccc2O1	T cruzi growth-1 105 | T cruzi growth-2 102 | T cruzi growth-3 104 | 3T3 cytotox inactive | 3T3 cytotox 2 105
CCC(=O)Nc1ccc2c(c1)C(=O)N(C)C[C@@H](OC)[C@@H](C)CN(Cc1ccccc1C(=O)O)[C@@H](C)CO2	none (no result: C diff growth)
Cc1noc(C)c1S(=O)(=O)N(C)C[C@H]1OCCCC[C@@H](C)Oc2ccc(NS(=O)(=O)c3ccc(F)cc3)cc2C(=O)N([C@@H](C)CO)C[C@H]1C	T cruzi growth-1 97 | T cruzi growth-2 103 | T cruzi growth-3 inactive | 3T3 cytotox inactive | 3T3 cytotox 2 inactive
Cc1cccc(S(=O)(=O)N2CCCCN3[C@@H](CO)[C@@H](c4ccc(C#C[C@@H](C)O)cc4)[C@@H]3C2)c1	none
CCCN1C[C@@H](C)[C@@H](OC)CN(C)C(=O)c2cc(NC(=O)c3cnccn3)ccc2OC[C@@H]1C	none (no result: C diff growth)
CNC[C@H]1Oc2ccc(N)cc2C(=O)N([C@H](C)CO)C[C@@H]1C	none
Cc1cccc(S(=O)(=O)N2CCCCN3[C@H](CO)[C@@H](c4ccc(C#C[C@H](C)O)cc4)[C@H]3C2)c1	T cruzi growth-1 inconclusive | T cruzi growth-2 inactive | T cruzi growth-3 inactive | 3T3 cytotox inactive | 3T3 cytotox 2 33.5
C[C@H]1CCCCO[C@@H](CN(C)CC2CCCCC2)[C@@H](C)CN([C@@H](C)CO)C(=O)c2cc(NC(=O)Nc3ccc(F)cc3)ccc2O1	T cruzi growth-1 124.7, Pf Dd2 inh -84.8 | T cruzi growth-2 101.4 | T cruzi growth-3 119.5 | 3T3 cytotox 60.0 | 3T3 cytotox 2 103.4
COCC#Cc1ccc2c(c1)O[C@H](CN(C)C(=O)C1CC1)[C@@H](C)CN([C@H](C)CO)S2(=O)=O	none (no result: C diff growth)
C[C@@H]1CCCCO[C@H](CN(C)C(=O)C2CCCCC2)[C@H](C)CN([C@@H](C)CO)C(=O)c2cc(N(C)C)ccc2O1	T cruzi growth-1 110 | T cruzi growth-2 inactive | T cruzi growth-3 inactive | 3T3 cytotox inactive | 3T3 cytotox 2 inactive
C[C@@H]1CN([C@@H](C)CO)C(=O)c2cc(NC(=O)Cc3ccccc3)ccc2O[C@@H]1CN(C)Cc1ccc(Cl)c(Cl)c1	T cruzi growth-1 104.5 | T cruzi growth-2 97.8 | T cruzi growth-3 inactive | 3T3 cytotox inactive | 3T3 cytotox 2 95.8
C[C@H]1CN([C@@H](C)CO)C(=O)Cc2cc(NS(=O)(=O)c3cccs3)ccc2O[C@H]1CN(C)S(=O)(=O)c1ccc(Cl)cc1	none (no result: T cruzi growth-1)
COCC#Cc1cnc2c(c1)C(=O)N([C@H](C)CO)C[C@@H](C)[C@@H](CN(C)S(C)(=O)=O)O2	none
C[C@@H]1CN([C@@H](C)CO)C(=O)Cc2cc(NC(=O)C3CC3)ccc2O[C@@H]1CN(C)C(=O)Nc1ccc(C(F)(F)F)cc1	none
C[C@@H]1CN([C@@H](C)CO)C(=O)Cc2cc(NS(C)(=O)=O)ccc2O[C@@H]1CN(C)Cc1ccc(C(=O)Nc2ccccc2N)cc1	none (no result: T cruzi growth-1)
O=C(NCC1CC1)[C@H]1[C@H](CO)[C@H]2Cn3c(ccc(-c4ccccc4F)c3=O)[C@@H]1N2Cc1ccncc1	none
C[C@@H]1CN([C@H](C)CO)C(=O)Cc2cc(NC(=O)c3ccncc3)ccc2O[C@H]1CN(C)Cc1ccc(C(F)(F)F)cc1	T cruzi growth-1 105.8 | T cruzi growth-2 103.8 | T cruzi growth-3 inactive | 3T3 cytotox inactive | 3T3 cytotox 2 63.3
COc1cccc(-c2ccc3c(c2)[C@H]2[C@H](CCN2S(=O)(=O)c2ccc(F)cc2)[C@@H](CO)N3C)c1	none
OC[C@@H]1[C@@H](c2ccc(C#Cc3ccccc3F)cc2)[C@@H]2CN(CC3CCOCC3)CCCCN12	none
CN1C(=O)c2cc(NC(=O)C3CCOCC3)ccc2OC[C@H]2O[C@@H](CC(=O)NCC3CC3)CC[C@@H]21	none
Cc1ccc(S(=O)(=O)Nc2ccc3c(c2)C(=O)N([C@H](C)CO)C[C@H](C)[C@H](CN(C)C(=O)C2CCCCC2)OCCCC[C@H](C)O3)cc1	none
C[C@@H]1CN([C@@H](C)CO)C(=O)c2cc(NC(=O)Nc3ccc(F)cc3)ccc2O[C@@H](C)CCCCO[C@H]1CN(C)CC1CCCCC1	T cruzi growth-1 114.9 | T cruzi growth-2 inactive | T cruzi growth-3 inactive | 3T3 cytotox inactive | 3T3 cytotox 2 104.0
C[C@H]1CCCCO[C@H](CN(C)S(=O)(=O)c2ccc(Cl)cc2)[C@@H](C)CN([C@@H](C)CO)C(=O)c2cc(NC(=O)NC3CCCCC3)ccc2O1	none (no result: Pf Dd2 inh)
CN1c2ccc(Br)cc2[C@H]2[C@H](CCN2S(=O)(=O)c2ccccc2F)[C@@H]1CO	T cruzi growth-1 93 | T cruzi growth-2 107 | T cruzi growth-3 inactive | 3T3 cytotox inactive | 3T3 cytotox 2 inactive
OC[C@@H]1Nc2ccc(C#Cc3ccc(F)cc3)cc2[C@H]2[C@@H]1CCN2Cc1ccc2c(c1)OCO2	T cruzi growth-1 142 | T cruzi growth-2 109 | T cruzi growth-3 108 | 3T3 cytotox 41 | 3T3 cytotox 2 104
C/C=C/c1cnc2c(c1)C(=O)N([C@@H](C)CO)C[C@H](C)[C@@H](CN(C)Cc1ccc(F)cc1)O2	none
C[C@@H]1CCCCO[C@@H](CN(C)C(=O)c2ccncc2)[C@@H](C)CN([C@H](C)CO)C(=O)c2cc(NS(C)(=O)=O)ccc2O1	none
CCCC#Cc1ccc2c(c1)O[C@@H](CN(C)Cc1ccncc1)[C@H](C)CN([C@@H](C)CO)S2(=O)=O	T cruzi growth-1 121, Pf Dd2 inh -87 | T cruzi growth-2 101 | T cruzi growth-3 107 | 3T3 cytotox 63 | 3T3 cytotox 2 104
CN1C(=O)c2cc(NC(=O)c3ccc(F)c(F)c3)ccc2OC[C@@H]2O[C@@H](CC(=O)N[C@H]3CCN(Cc4ccccc4)C3)CC[C@@H]21	T cruzi growth-1 101 (no result: C diff growth, Pf Dd2 inh) | T cruzi growth-2 106 | T cruzi growth-3 inactive | 3T3 cytotox inactive | 3T3 cytotox 2 inactive
C[C@H]1CN([C@@H](C)CO)C(=O)c2cccc(NC(=O)Nc3ccc4c(c3)OCO4)c2O[C@@H]1CN(C)C(=O)NC1CCCCC1	none
